Test results: PubChem BioAssay AID720517 (National Center for Advancing Translational Sciences (NCATS), 2013)
Results filed as inconclusive are left out. A call without a number means that no potency is given here. Activity calls are given as the source filed them. Calls come from the whole dose curve; as a rule, active = well fitted activation curve with a large enough effect; inconclusive = small, poorly fitted or top-dose-only effect; inactive = flat fitted curve, though single readings scatter.

Assay: qHTS for Inhibitors of Cell Surface uPA Generation: FP59 Counterscreen for Cherry-picked Compounds
Conditions: FP59 anthrax toxin cytotoxicity counterscreen, cells; series mostly up to 115 µM

Row | SMILES | Potency
1 | O=C(COC(=O)Cn1cnc2ccccc21)NCc1ccc(F)cc1 | inactive
2 | Cc1cnc(C(=O)OCC(=O)Nc2ccc3c(c2)OCCO3)cn1 | inactive
3 | CC(=O)NCCc1cnc[nH]1 | inactive
4 | CCN1CCN(C(c2ccccc2)c2nnnn2Cc2ccc3c(c2)OCO3)CC1 (configuration not stated) | inactive
5 | Cc1ccc(NC(=S)N2CCN(Cc3ccc4c(c3)OCO4)CC2)c(C)c1 | inactive
6 | O=C(O)CNC(=S)N(Cc1ccccc1)Cc1cccnc1 | inactive
7 | O=C(C[C@@H]1C/C=C\C[C@H](Cc2ccc(F)cc2)C(=O)OC[C@H]2CCCN2C1=O)N[C@H](CO)Cc1ccccc1 | inactive
8 | Cc1nc2ncccn2c1-c1csc(Nc2ccc(S(N)(=O)=O)cc2)n1 | inactive
9 | COCCNC(=O)COCc1cc(-c2ccc3c(c2)OCO3)on1 | inactive
10 | COc1cccc(C(=O)NCC(c2ccco2)N2CCc3ccccc3C2)c1 (configuration not stated) | inactive
11 | O=C(O)C(Nc1nc(C(F)(F)F)nc2ccccc12)c1ccccc1 (configuration not stated) | inactive
12 | CC(C)c1ccc(NC(=O)COc2ccc(S(=O)(=O)N3CCOCC3)cc2)cc1 | inactive
13 | COc1cccc(NC(=O)CSc2nc3ncc(Br)cc3[nH]2)c1 | inactive
14 | CCCCNC(=O)C1CCN(S(=O)(=O)c2c(C)noc2/C=C\c2ccc(OC)cc2)CC1 | inactive
15 | Cc1nn(-c2ccc(F)cc2)c(C)c1NS(=O)(=O)c1ccc(Cl)cc1 | inactive
16 | COc1cccc2c1Oc1ncccc1N(C(=O)CCC(=O)NCc1ccc(C)cc1)C2 | inactive
17 | CCC1(CC)NC(=O)N(CC(=O)OCC(=O)c2cc(C)c(C)cc2C)C1=O | inactive
